Most compounds without a hit are left out; they make up all but 5.2% or so of the library.
Tau ThT inhib – blocks human tau fibril formation measured by thioflavin T; P10636; recombinant tau K18 P301L, heparin-induced fibrillization, ThT fluorescence; Potency, µM (top dose mostly 57.4 µM), most hits filed as inhibitors; 270,000 tested, 2.1% active; AID 1460; note: nearly all actives have a fitted effect of over 55% in size
Target sequence (P10636 561-689 P618L limits assumed): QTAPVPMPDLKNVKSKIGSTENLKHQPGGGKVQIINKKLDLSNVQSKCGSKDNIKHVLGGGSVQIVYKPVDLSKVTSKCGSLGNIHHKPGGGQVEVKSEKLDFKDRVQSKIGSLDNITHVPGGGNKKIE
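Recombinant human tau K18 fragment […] carrying P301L, 15 uM unlabeled plus 0.24 uM Alexa 594-labeled, was fibrillized with 20 uM heparin in 100 mM sodium acetate pH 7 for 6 hr at 37 C; 30 uM ThT fluorescence read after 1 hr.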
Tau FP inhib – tau fibrillization inhibition (FP). Potency, µM (highest dose often 57.7 µM), actives largely listed as inhibitors. K18 P301L tau heparin fibrillization, Alexa594 FP, 6 h. P10636. 280,000 tested, 0.39% active; note: nearly all actives have a fitted effect of over 55% in size
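Quantitative HTS format: compounds meet 15 uM recombinant K18 P301L tau and Alexa 594-tau tracer in 100 mM sodium acetate pH 7; 20 uM heparin triggers fibrillization at 37 C over 6 hr; FP gives the signal.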
Sfp inh – blocks B. subtilis Sfp PPTase activity; AID 1490; 310,000 tested, 3.5% active; Biochemical Sfp PPTase activity, qHTS; Potency, µM, actives largely listed as inhibitors;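 note: the enzyme is Sfp with the accession as filed and its product quenches rhodamine fluorescence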
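After 15 min at room temperature with compound, 15 nM Sfp received 5 uM rhodamine-CoA plus 12.5 uM BHQ-2-ybbR (50 mM Hepes pH 7.6, 10 mM MgCl2). Rate came from the fluorescence difference over 30 min, ex 525/em 598 nm.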
Tau fluor counter – counter-screen for tau fibril formation inhibitors; Potency, µM (series often up to 57.7 µM); tau K18 P301L (four-repeat tau fragment) Alexa594 fluorescence, heparin fibrillization; AID 1463; 280,000 tested, 0.93% active; note: nearly all actives have a fitted effect of over 55% in size
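Human K18 P301L tau (15 uM unlabeled plus 0.24 uM Alexa 594-labeled, final) in 100 mM sodium acetate pH 7 was mixed with compound and 20 uM heparin and incubated 6 hr at 37 C.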
FBPA coupling cs – counter-screen for Giardia aldolase inhibitors: coupling enzyme system; AID 2472; activity change, negative = inhibition, % at 58.2 µM, hits read low; 290,000 tested, 0.67% active; coupling enzyme system counterscreen, AmpLite Red fluorescence; in the data active = activity change below about -30%
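Coupling enzymes only (glyceraldehyde-3-phosphate) + compound, at 57.5 uM final, 10 min RT; add substrate/coupling/AmpLite Red mix, 20 min RT; fluorescence ex 525/em 598 nm. Actives flag coupling-system interference.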
A number is an active result; ! = a repeat was not active; [ ] = dose if it differs, or a comment. Unless noted, calls come from the whole dose curve; as a rule, active = well fitted curve in the direction sought with a large enough effect; inconclusive = small, poorly fitted or top-dose-only effect, or another doubt; inactive = no such curve, though single readings can be large; an effect the other way counts as inactive or inconclusive.

Results for OC1=C(O)c2nc3cc(F)ccc3nc21 ?
Sfp inh: 39.8µM; FBPA coupling cs: inactive

How did O=C(CN(c1ccccc1)S(=O)(=O)c1ccccc1)N/N=C/c1ccco1 do in these assays?
Tau ThT inhib: inactive; Tau FP inhib: inactive; Sfp inh: inactive; Tau fluor counter: inactive; FBPA coupling cs: inactive

What do the screens show for `CC(C)/C=N/Nc1nc2c(c(=O)n(C)c(=O)n2C)n1C`?
Tau ThT inhib: 28.2µM; Tau FP inhib: inconclusive; Sfp inh: inactive; Tau fluor counter: inconclusive; FBPA coupling cs: inactive

How did COc1ccc(F)cc1S(=O)(=O)NCC(c1ccco1)S(=O)(=O)c1ccc(F)cc1 (centres undefined) do in these assays?
Tau ThT inhib: inactive; Tau FP inhib: inactive; Tau fluor counter: inactive

What do the screens show for `CC1CCN(S(=O)(=O)c2cn(CC(=O)Nc3ccc(F)c(Cl)c3)c(=O)c3ccccc23)CC1`?
Tau ThT inhib: inactive; Tau FP inhib: 10µM; Tau fluor counter: inconclusive

How did Oc1c(Cl)cc(Cl)cc1C=Nc1cc(C(F)(F)F)ccc1N1CCc2ccccc2C1 do in these assays?
Tau ThT inhib: 28µM; Tau FP inhib: inconclusive; Sfp inh: inactive; Tau fluor counter: inactive; FBPA coupling cs: inactive

How did COC(=O)c1ccccc1-c1ccc(/C=N/Nc2nc(N3CCCC3)nc(N3CCCC3)n2)o1 do in these assays?
Tau ThT inhib: inconclusive; Tau FP inhib: inactive; Sfp inh: inactive; Tau fluor counter: inconclusive; FBPA coupling cs: inactive

What do the screens show for `NC(C(=O)O)c1ccc(P(=O)(O)O)cc1` (centres undefined)?
Tau ThT inhib: inactive; Tau FP inhib: inactive; Sfp inh: 56.2µM; Tau fluor counter: inactive

Results for O=C(NC(=S)Nc1cc([N+](=O)[O-])ccc1Cl)c1ccccc1 ?
Tau ThT inhib: inconclusive; Tau FP inhib: inactive; Sfp inh: 56µM; Tau fluor counter: inconclusive; FBPA coupling cs: inactive

What do the screens show for `Cc1ccc(S(=O)(=O)N(CC(=O)Nc2ccc3c(c2)OCO3)c2ccc(C)c(Cl)c2)cc1`?
Tau ThT inhib: inactive; Tau FP inhib: inactive; Tau fluor counter: inconclusive

Results for CCOC(=O)N1CCN(C(=O)CCCCCn2c(=S)[nH]c3ccsc3c2=O)CC1 ?
Tau ThT inhib: inconclusive; Tau FP inhib: inactive; Sfp inh: inconclusive; Tau fluor counter: inactive; FBPA coupling cs: inactive

How did Cc1c(C(=O)O)nn(-c2ccccc2)c(=O)c1C#N do in these assays?
Tau ThT inhib: inactive; Tau FP inhib: inactive; Sfp inh: inactive; Tau fluor counter: inactive; FBPA coupling cs: inactive

Results for COC(=O)c1ccc(CSc2cc(C)c3cc(C)cc(C)c3n2)o1 ?
Tau ThT inhib: inconclusive; Tau FP inhib: inactive; Sfp inh: 14µM; Tau fluor counter: inactive; FBPA coupling cs: inactive

What do the screens show for `C[C@@H]1CN2[C@H](c3ccc(Br)cc3)[C@H](C)CC[C@H]2C(=O)O1`?
Tau ThT inhib: inactive[11.5 µM]; Tau FP inhib: inactive[11.6 µM]; Sfp inh: inactive; Tau fluor counter: inactive[11.6 µM]; FBPA coupling cs: inactive

How did Cc1ccc(C(=O)N/N=C/c2cccc(OC(=O)/C=C/c3ccco3)c2)cn1 do in these assays?
Tau ThT inhib: inconclusive; Tau FP inhib: inactive; Sfp inh: 32µM; Tau fluor counter: inconclusive; FBPA coupling cs: inactive

Results for CN(C)c1ccc(CNS(=O)(=O)c2ccc3[nH]c4c(c3c2)CCCCC4)cc1 ?
Tau ThT inhib: inactive; Tau FP inhib: inactive; Tau fluor counter: inconclusive

Results for COc1cccc(OCCSc2nnc3sc4ccccc4n23)c1 ?
Tau ThT inhib: inconclusive; Tau FP inhib: inactive; Sfp inh: inactive; Tau fluor counter: inactive; FBPA coupling cs: -41.6

How did COc1ccc(NCc2cc3cc(OC)ccc3[nH]c2=O)cc1 do in these assays?
Tau ThT inhib: 7.94µM; Tau FP inhib: inactive; Sfp inh: inactive; Tau fluor counter: inactive; FBPA coupling cs: inactive

What do the screens show for `Cn1c(=O)c2[nH]c(CN(Cc3ccccc3)Cc3ccccc3)nc2n(C)c1=O`?
Tau ThT inhib: inactive; Tau FP inhib: inactive; Sfp inh: inactive; Tau fluor counter: inactive; FBPA coupling cs: inactive

Results for Cc1ccc(C(=O)Nc2ccccc2Cl)cc1 ?
Sfp inh: inactive; FBPA coupling cs: inactive

How did COC(=O)Cc1n[nH]c(=S)[nH]c1=O do in these assays?
Tau ThT inhib: inconclusive; Tau FP inhib: inactive; Sfp inh: 18µM; Tau fluor counter: inactive; FBPA coupling cs: inactive

How did O=C(NCc1cccnc1)c1ccc(-c2cccc(Cl)c2Cl)o1 do in these assays?
Tau ThT inhib: inactive; Tau FP inhib: inactive; Sfp inh: 15.8µM; Tau fluor counter: inactive; FBPA coupling cs: inactive

What do the screens show for `Cc1ccc(N2CC(O)(c3cccs3)[N+]3=C2CCCC3)cc1` (centres undefined)?
Tau ThT inhib: inactive; Tau FP inhib: inactive; Sfp inh: inactive; Tau fluor counter: inactive; FBPA coupling cs: inactive

How did O=C(CSc1nnc(-c2ccccc2F)o1)N1CCc2ccccc21 do in these assays?
Tau ThT inhib: inconclusive; Tau FP inhib: inactive; Tau fluor counter: inactive

What do the screens show for `CCCC(=O)O[C@]1(C(=O)COC(C)=O)CC[C@H]2C3C[C@H](F)C4=CC(=O)C=CC4(C)[C@@]3(F)[C@@H](O)CC21C` (some centres undefined)?
Sfp inh: inactive

How did Cc1nc2nc(CNC(=O)OC(C)(C)C)nn2c(C)c1CCC(=O)NCc1ccccc1Cl do in these assays?
Tau ThT inhib: inactive; Tau FP inhib: inactive; Tau fluor counter: inactive

Results for CC1CN(C2=Nc3cccc4cccc2c34)CC(C)O1 (centres undefined) ?
Tau ThT inhib: inactive; Tau FP inhib: inactive; Sfp inh: inactive; Tau fluor counter: inactive; FBPA coupling cs: -46

Results for O=C(O)c1ccc(NNC(=S)Nc2cc(C(F)(F)F)ccc2Cl)cc1 ?
Sfp inh: 89.1µM; FBPA coupling cs: inactive

How did COC(=O)CCCC1=CC2=CC(=O)C(C)(OC(=O)CCc3ccccc3)C(=O)C2=CO1 (centres undefined) do in these assays?
Tau ThT inhib: 25µM!; Tau FP inhib: inconclusive; Sfp inh: inactive; Tau fluor counter: inconclusive; FBPA coupling cs: inactive

Results for CC(C)(C)c1ccc(C(=O)Nc2sc3c(c2C(=O)O)CCC3)cc1 ?
Tau ThT inhib: 14.1µM; Tau FP inhib: inactive; Sfp inh: inactive; Tau fluor counter: inconclusive; FBPA coupling cs: inactive

How did ClCc1csc(N/N=C/c2cccs2)n1 do in these assays?
Tau ThT inhib: 17.8µM; Tau FP inhib: inconclusive; Sfp inh: 44.7µM; Tau fluor counter: inconclusive; FBPA coupling cs: inactive
